# Compound activity: PubChem BioAssay, National Center for Advancing Translational Sciences (NCATS)
# Most compounds without a hit are left out; they make up all but 8.2% or so of the library.
# MCF10A rereplic: A quantitative high throughput screen for small molecules that induce DNA re-replication in MCF 10a normal breast cells | Potency, µM (top dose mostly 46.1 µM), for inactives: top-dose activity, positive = re-replication, actives largely listed as activators | MCF 10A DNA re-replication, Hoechst nuclear intensity, 48 h | 2.9% of 350,000 active; note: % of control where 0% means no effect; nearly all actives have a fitted effect of over 50% in size
# ELG1 repair inh: qHTS screen for small molecules that inhibit ELG1-dependent DNA repair in human embryonic kidney (HEK293T) cells expressing luciferase-tagged ELG1 | HEK293T ELG1-luciferase reporter, luminescence, 16 h; DNA damage induced by 5-fluorouridine | Potency, µM (highest dose often 46.1 µM), inactives show at the highest dose activity change, negative = inhibition, hits mostly inhibitors | 2.3% of 330,000 active; note: % is set by controls: 0 for no effect and ±100 for the full control effect; nearly all actives have a fitted effect of over 55% in size
#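 5-Fluorouridine DNA damage + compound/DMSO, 2,000 cells/well, 16 h, 37 °C/5% CO2. ONE-Glo, 30 min RT, luminescence. Readout = decrease in reporter signal.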
# KB-3-1 cytotox: qHTS assay for MDR1-selective chemotherapeutics: Primary screen using the parental adenocarcinoma cell KB-3-1 | KB-3-1 viability, CellTiter-Glo ATP luminescence, 72 h | Potency, µM (top dose mostly 46.1 µM), actives largely listed as cytotoxic | 1.4% of 400,000 active | AID 1347075, 2019; note: % is set by controls: 0 for no effect and ±100 for the full control effect; nearly all actives have a fitted effect of over 60% in size
#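 Using CellTiter-Glo luminescence, growth of non-resistant KB-3-1 adenocarcinoma cells is assessed 72 h after pin-tool compound addition at 37 °C. Normalized responses across the concentration series yield fitted curves.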
# SW480 rereplic: A quantitative high throughput screen for small molecules that induce DNA re-replication in SW480 colon adenocarcinoma cells; AID 624297, 2012; SW480 DNA re-replication, Hoechst DNA content imaging, 48 h; Potency, µM (doses to about 46.1 µM), inactives show at the highest dose re-replication activation, usual class: activators; 1.8% of 340,000 active; note: % of control where 0% means no effect; nearly all actives have a fitted effect of over 55% in size
#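 Image-based read-out: total Hoechst fluorescence of nuclei (405 nm excitation, 500-530 nm emission), with hits raising the fraction of high-intensity nuclei. SW480 colon cells incubated 48 hr with compounds at 37 C.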
# KB-V1 MDR tox: qHTS assay for MDR1-selective chemotherapeutics: Primary screen using the drug-selected MDR subline cells KB-V1. KB-V1 MDR cells viability, CellTiter-Glo, 72 h. Potency, µM (doses to about 46.1 µM), actives largely listed as cytotoxic. 3.4% of 400,000 active; note: % is set by controls: 0 for no effect and ±100 for the full control effect; nearly all actives have a fitted effect of over 60% in size
#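 Cells of the MDR subline KB-V1 are plated, dosed with compound at multiple concentrations, and incubated 72 h at 37 degrees C; CellTiter-Glo is then added and luminescence read after 10 min.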
# * marks the source's active call; other numbers are inactive results; i = inactive; u = inconclusive; x = no result given; [ ] = dose if it differs, or a comment. Calls come from the whole dose curve; as a rule, active = well fitted curve in the direction sought with a large enough effect; inconclusive = small, poorly fitted or top-dose-only effect, or another doubt; inactive = no such curve, though single readings can be large; an effect the other way counts as inactive or inconclusive. Potency is the fitted concentration of half-maximal effect.
SMILES,MCF10A rereplic,ELG1 repair inh,KB-3-1 cytotox,SW480 rereplic,KB-V1 MDR tox
O=C(N/N=C/c1ccc2c(c1)OCO2)c1cccs1,11%,u,u,-4%,i
Cc1ccc(-c2nc3c4ccccc4ccn3c2Cc2ccsc2)cc1,x,x,i,x,i
c1cc2c3c(c1)CCCN3CCC2,x,x,i,x,i
O=C(Cc1ccc(F)cc1)N1CCN(c2ccc([N+](=O)[O-])cc2)CC1,2%,-16%,i,2%,i
O=C(NC(=S)NNC(=O)c1ccccc1O)c1ccccc1,30%,-25%,u,15µM*,i
CC(/C=N/NC(=S)Nc1cccc(S(=O)(=O)N(C)C)c1)c1ccccc1 (stereo not drawn),-3%,4%,i,-7%,21µM*
N#CCN(C(=O)COC(=O)CCCNC(=O)c1ccc(Cl)cc1)c1ccccc1,0%,8%,i,-7%,21µM*
Cc1ccccc1Nc1nc(-c2sc(NC(=O)c3ccco3)nc2C)cs1,-1%,u,i,-25%,i
COc1cc(C(=O)Nc2nc(-c3ccc(F)cc3)cs2)ccc1OCC(=O)N1CCOCC1,23µM*,u,i,1%,i
COc1ccc(Cl)cc1NC(=S)NC(=O)c1ccco1,-4%,u,i,2%,i
COc1ccc(C(=O)NC(=S)N2CCN(c3ccccc3O)CC2)cc1,-5%,-25%,i,3%,21µM*
O=C(COC(=O)C1CC1)NCc1ccccc1,-1%,u,i,-31%,i
CCCN(CCC)C(=O)CSc1nc2ccccc2c(=O)n1CC1COc2ccccc2O1 (stereo not drawn),u,u,u,0%,21µM*
COc1ccc2nc(SCC(=O)NC(C)(C)C)[nH]c2c1,8.2µM*,27%,i,u,i
COc1ccc(C(=O)NCC(c2ccco2)N2CCc3ccccc32)cc1 (stereo not drawn),5.8µM*,27%,5.8µM*,u,7.3µM*
O=C(CN(Cc1cccs1)C(=O)CN1C(=O)COc2ccccc21)NCc1ccco1,-5%,-22%,i,-2%,13µM*
Cc1cc(C)n(-c2ccc(C(=O)Nc3sccc3C(N)=O)cc2)n1,u,u,u,-5%,29µM*
NC(N)=NN=C(c1ccc(F)cc1)c1ccc(C(F)(F)F)cc1,u,x,3.7µM*,6.5µM*,u
Cc1cc(C(=O)N/N=C/C=C/c2ccccc2)n[nH]1,-16%,18%,i,u,i
O=S(=O)(Nc1nc2ccccc2nc1Cl)c1cccc(C(F)(F)F)c1,16µM*,-1%,i,-3%,i
Cn1nnnc1Sc1ncnc2scc(-c3ccc4c(c3)OCO4)c12,23µM*,-22%,i,12%,i
CC(/C=N/n1c(-c2cccnc2)n[nH]c1=S)=C\c1ccccc1,12%,u,i,-10%,16µM*
CCCn1c(CN2CCN(C(=O)OCC)CC2)nc2cc(NC(=O)CC)ccc21,16µM*,u,9.2µM*,6.5µM*,u
CC(=O)NC(c1ccc(F)c(F)c1)c1nc(-c2cc3ccccc3o2)cs1 (stereo not drawn),x,x,i,x,i
CCN(CC)c1ccc(C(NC(=O)C(C)C)c2ccc3cccnc3c2O)cc1 (stereo not drawn),x,x,i,x,u
SMILES,MCF10A rereplic,ELG1 repair inh,KB-3-1 cytotox,SW480 rereplic,KB-V1 MDR tox
O=C(Nc1cccc(Cl)c1)Nc1ccc(Br)cc1F,u,14%,16µM*,u,21µM*
C=Cc1ccc(CSc2nc(-c3ccc(C)cc3)nc3c2Cc2c(CO)cnc(C)c2O3)cc1,x,x,i,x,i
CN(C)C(=O)COc1ccccc1C(=O)OCC(=O)N(CCC#N)c1ccccc1,x,x,i,x,u
COc1ccc(S(=O)(=O)N2c3ccccc3OCC2c2ccccc2)cc1 (stereo not drawn),5.8µM*,u,8.2µM*,3.7µM*,5.8µM*
c1cncc(-c2nnc3sc(C4CCCCC4)nn23)c1,1%,-1%,i,-2%,i
Cc1ccc(CCNC(=O)C(NS(=O)(=O)c2ccc3c(c2)oc(=O)n3C)C(C)C)cc1 (stereo not drawn),x,x,i,x,i
CC(=O)c1cccc(NC(=O)CSCc2ccc(Br)cc2)c1,-1%,1%,i,0%,18µM*
O=C(NCc1nnc(SCc2ccc(F)cc2)n1-c1ccc(F)cc1)C12CC3CC(CC(C3)C1)C2,9%,u,23µM*,0%,u
CCNC(=O)C1(C)CCN(C(=O)c2c(F)cccc2F)C1 (stereo not drawn),x,x,i,x,i
C=CCn1c(SCC(=O)N2CCc3ccccc3C2)nc2sc(C)c(C)c2c1=O,u,u,i,u,i
Fc1ccc(CNCc2ccccc2C(F)(F)F)cc1,-1%,4%,i,18µM*,i
CCOc1ccc(-c2cc3c(=O)n(CC(=O)Nc4cc(F)ccc4C)ccn3n2)cc1,x,x,i,x,i
CCN(CC)C(=O)C1=C(C)N(Cc2ccccc2)C(=O)C(CC(=O)NC2CCCC2)C1 (stereo not drawn),x,x,i,x,i
CCOC(=S)SCC(=O)N1CCc2cc(OC)c(OC)cc2C1C1C(=O)CC(C)(C)CC1=O (stereo not drawn),u,2%,i,-7%,i
CCOC(=O)[C@]12CCCC=C1N(Cc1ccccc1)C(=O)[C@H](CC(=O)N1CCN(C(=O)C3CC3)CC1)C2,x,x,i,x,i
COc1cccc(NC(=O)Cn2cc(C(=O)c3ccco3)c3ccccc32)c1,x,x,i,x,i
COc1cc(OC)c(OC)cc1CNC(=O)c1cc(S(=O)(=O)N(C)c2ccccc2OC)ccc1C,2%,x,i,-38%,u
COc1ccc(-n2nc(C(=O)NCC(=O)N3CC(C)CC(C)C3)c3ccccc3c2=O)cc1 (stereo not drawn),24%,13µM*,i,3%,i
CN(CC(=O)Nc1ccc(F)cc1)C(=O)CSc1nnc(Cc2ccccc2)o1,4%,-28%,i,-3%,16µM*
O=C(Nc1ccc(N2CCN(c3ncccc3C(F)(F)F)CC2)nc1)c1cccs1,u,21µM*,16µM*,0%,18µM*
